# Only some compounds are listed: those with a hit (about 12% of all), similar ones and a draw of the others.
# L3MBTL1 block: L3MBTL1 (human) inhibition; Q9Y468; Potency, µM (doses to about 57.1 µM), for the others: top-dose activity, negative = inhibition, actives largely listed as inhibitors; 230,000 compounds, 0.66% hits; AID 485360; AlphaScreen L3MBTL1–H3K9me1 peptide binding; further: on the % scale 0 is the no-effect control and ±100 the full control effect; nearly all actives have a fitted effect of over 60% in size
#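 Read-out is AlphaScreen signal from streptavidin donor and nickel chelate acceptor beads (10 ug/mL final each) bridging L3MBTL1 (50 nM) and biotinylated K9-monomethylated H3(1-15) peptide (75 nM), after 30 min compound exposure at room temperature.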
# G9a inh: G9a (human) methyltransferase inhibition. G9a H3K9 monomethylation, AlphaScreen, 2 h. 350,000 compounds, 8.8% hits. Potency, µM (series often up to 102 µM), for the others: at the top dose activity, negative = inhibition, actives largely listed as inhibitors; further: on the % scale 0 is the no-effect control and ±100 the full control effect; nearly all actives have a fitted effect of over 75% in size
#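 AlphaScreen detection with an anti-monomethyl H3K9 antibody quantified product after a 2 h room-temperature reaction containing 500 nM biotinylated H3K9 peptide, 20 µM SAM and 20 nM enzyme, which had been preincubated 15 min with compound.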
# BAZ2B block: BAZ2B (human) inhibition | AlphaScreen BAZ2B-H3K14Ac peptide displacement | Potency, µM (doses to about 114 µM), without a hit: at the top dose activity change, negative = inhibition, usual class: inhibitors | 360,000 compounds, 4.4% hits; further: on the % scale 0 is the no-effect control and ±100 the full control effect; nearly all actives have a fitted effect of over 60% in size
#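 Multi-concentration screen (max 110 uM) measuring displacement of acetylated histone H3 peptide from BAZ2B by AlphaScreen, using 50 nM protein, 50 nM peptide and 10 ug/mL streptavidin donor plus Ni-chelate acceptor beads.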
# Sfp PPTase inh: blocks B. subtilis Sfp PPTase activity; AID 1490; Biochemical Sfp PPTase activity, qHTS; Q9F4F7; Potency, µM, for the others: largest response in the series, negative = inhibition, actives largely listed as inhibitors; 310,000 compounds, 3.5% hits;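 further: the enzyme is Sfp with the accession as filed and its product quenches rhodamine fluorescence; 0% = enzyme reaction without inhibitor and -100% = no enzyme wells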
#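 Compounds were incubated with enzyme (final 15 nM) for 15 min at room temperature before substrate addition started the reaction. Fluorescence at 525 nm excitation, 598 nm emission was recorded immediately and after 30 minutes.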
# JMJD2A Tudor: blocks the human JMJD2A Tudor domain; O75164; AlphaScreen JMJD2A-Tudor / H3K4me3 peptide binding; Potency, µM (series often up to 114 µM), for inactives: top-dose activity change, negative = inhibition, most hits filed as inhibitors; 390,000 compounds, 4.4% hits; AID 504339; further: on the % scale 0 is the no-effect control and ±100 the full control effect; nearly all actives have a fitted effect of over 50% in size
# HP1b binding inh: HP1-beta chromodomain-methylated histone interaction inhibition; AID 540317; 390,000 compounds, 0.56% hits; Potency, µM (titrated, usually from 114 µM), for inactives: top-dose activity change, negative = inhibition, hits mostly inhibitors; AlphaScreen HP1-beta / biotin-H3K9me3 peptide binding; P83916; further: nearly all actives have a fitted effect of over 70% in size
#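 HP1-beta protein (50 nM final) preincubated 30 min at room temperature with biotinylated H3(1-18)K9me3 peptide (50 nM) in PBS pH 7.4, 0.01% Tween-20, then compound added for 30 min. AlphaScreen streptavidin donor/nickel chelate acceptor beads (10 ug/mL final), 30 min dark, luminescence read.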
# Numbers without * were called inactive; ? = inconclusive; . = no result shown; [ ] = another dose, or the depositor's remark. The call rests on the fitted dose curve; in most records, active means well fitted curve in the direction sought with a large enough effect; inconclusive means small, poorly fitted or top-dose-only effect, or another doubt; inactive means no such curve, though single readings can be large; an effect the other way counts as inactive or inconclusive. Potency means the concentration at half of the fitted maximal effect.
SMILES,L3MBTL1 block,G9a inh,BAZ2B block,Sfp PPTase inh,JMJD2A Tudor,HP1b binding inh
CC1=C(C(=O)OCC(Cl)(Cl)Cl)N2C(=O)C(NC(=O)Cc3ccccc3)C2SC1 (configuration not stated),?,40µM*,2%,?,-6%,21%
COc1ccccc1CNC(=O)c1cc2cc(C)ccc2n1C,.,5%[59 µM],-10%,.,0%,48%
COc1ccc(N2CCN(CC(=O)Nc3ccccc3C(=O)NCc3ccccc3)CC2)cc1,?,?,45µM*,.,56µM*,?
COc1cccc(/C=C/c2onc(C)c2S(=O)(=O)N2CCC(C(=O)N3CCC(C)CC3)CC2)c1,.,-7%[59 µM],0%,.,-10%,25%
NC(=O)CC(NC(=O)c1ccc(Br)cc1)c1ccc(NC2CCCCCCC2)c([N+](=O)[O-])c1 (configuration not stated),-12%,79µM*,?,5%,?,-16%
COc1cc(Cl)c(C)cc1NC(=O)CC(c1ccc(F)cc1)N1Cc2ccccc2C1=O (configuration not stated),.,-11%[59 µM],-32%,.,-10%,12%
Cc1cccc(N2CCN(C(=O)CSCc3ccc(F)cc3)CC2)c1C,.,14%[59 µM],49%,.,17%,34%
COc1ccc(/C=N/n2cnn(Cc3ccccc3Cl)c2=S)cc1,-18%,28µM*,-34%,25µM*,-4%,?
Cc1c(-c2n[nH]c(=S)n2-c2ccc(Br)cc2)nnn1-c1ccc(Cl)cc1,-12%,?,-37%,-14%,?,3%
Cc1ccc(C(=O)NC2(O)C(=O)c3ccccc3C2=O)cc1C,.,50µM*,-20%,7%,-4%,15%
COCCn1c(=O)c(-c2ccc(F)cc2)nc2cnc(Nc3cccc(OC)c3)nc21,.,7%[0.501 µM],.,9%,.,.
CCC(C)NCCOc1cccc(Br)c1 (configuration not stated),4%,8.9µM*,-26%,-20%,4.5µM*,?
COc1ccc(NC(=O)C(C)n2nnc3sc(-c4ccccc4)cc3c2=O)cc1Cl (configuration not stated),.,2.8µM*,-27%,.,79µM*,?
CCOC(=O)Cc1csc(NC(=O)CCC(=O)O)n1,-9%,.,-23%,18%,-2%,24%
CC1(C)Cc2cccc(OCC(=O)N3CCN(S(=O)(=O)c4ccc(F)cc4)CC3)c2O1,-3%,-7%[2.33 µM],3%,4%,-8%,25%
Cc1ccc(-c2csc(Nc3ccc(C(=O)O)cc3)[n+]2Cc2ccccc2)cc1,-2%,15%,-38%,13%,40µM*,-26%
Cc1cc(C)c(NC(=O)C2=COCCO2)c(C)c1,7%,8%,-5%,.,-12%,-1%
O=C(COC(=O)c1cc(S(=O)(=O)N2CCCCC2)ccc1N1CCOCC1)c1ccc(F)cc1,-5%,-20%,4%,.,-9%,23%
Cc1ccccc1C(=O)N(Cc1ccc(N(C)C)cc1)Cc1ccco1,.,13µM*,35µM*,.,45µM*,?
Clc1ccccc1-c1nnc2sc(-c3cccs3)nn12,-4%,35µM*,6%,?,-21%,-14%
COc1ccc(C(CNC(=O)C(Cc2ccccc2)NC(N)=O)N(C)C)cc1 (configuration not stated),.,40µM*,-15%,7%,-10%,28%
CC1(c2ccc(Cl)cc2)NC(=O)N(CC(=O)Nc2cccnc2Cl)C1=O (configuration not stated),-10%,1%,3%,.,1%,25%
CCC(Sc1nc2n[nH]c(C)c2c(=N)n1-c1ccc(Br)cc1)C(=O)N(CC)CC (configuration not stated),.,15%[59 µM],-10%,.,-20%,52%
CC(NC(=O)COC(=O)c1ccc(CO)cc1)C1CC2CCC1C2 (configuration not stated),3%,0%[12.7 µM],-3%,.,-2%,32%
O=C(NC1CCCCC1)c1cc(-c2ccccn2)nc2ccccc12,5%,50µM*,-14%,24%,-17%,15%

# Bioassay records deposited in PubChem by National Center for Advancing Translational Sciences (NCATS).
